The panel holds about 79,000 compounds, 15% with a hit somewhere; the sample as a whole holds those more often. A number with no mark means an inactive call. The source made the active and inactive calls. No stated cut-off is given here; in the data, active means growth inhibition above about 70%; inactive means the rest.
Columns and labels:
[1] = NCI Yeast Anticancer Drug Screen. Data for the rad50 strain (AID 155);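 further: 0% = growth of vehicle-only cultures of the same strain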; details: S. cerevisiae rad50 strain growth inhibition, stronger effect = higher value
Summary of the method: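 DNA repair mutant yeast, compound exposure, growth read-out; inhibition is taken relative to vehicle.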

[2] = NCI Yeast Anticancer Drug Screen. Data for the mec2-1 strain (AID 157); details: S. cerevisiae mec2-1 strain, stronger effect = higher value
Summary of the method: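 Growth inhibition is read against vehicle-treated controls after compound exposure of the mec2-1 yeast strain, which is defective in DNA damage repair or cell cycle control.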

[3] = NCI Yeast Anticancer Drug Screen. Data for the sgs1 mgt1 strain (AID 161);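 further: 0% = growth of cultures given vehicle only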; details: S. cerevisiae sgs1 mgt1 strain, stronger effect = higher value
Summary of the method: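 Compounds are added to genetically altered yeast, and growth is compared with cultures given vehicle alone to give percent inhibition.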

[4] = NCI Yeast Anticancer Drug Screen. Data for the cln2 rad14 strain (AID 165);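 further: 0% = growth equal to vehicle treated cultures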; details: S. cerevisiae cln2 rad14 strain, stronger effect = higher value
Summary of the method: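 Growth inhibition, relative to vehicle-treated controls, is the read-out. The test organism is a yeast strain with defined genetic alterations, cln2 rad14.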

[5] = NCI Yeast Anticancer Drug Screen. Data for the bub3 strain (AID 167); details: S. cerevisiae bub3 mutant strain, stronger effect = higher value
Summary of the method: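 In this screen, a yeast mutant lacking normal mitotic checkpoint function is challenged with compound. Relative growth versus vehicle gives the inhibition value.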

[6] = NCI Yeast Anticancer Drug Screen. Data for the mlh1 rad18 strain (AID 175); details: S. cerevisiae mlh1 rad18 strain growth inhibition, stronger effect = higher value
Summary of the method: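 Cells of a genetically altered yeast strain, deficient in DNA damage repair, were treated with compound. Their growth was then compared with that of vehicle-treated cultures to give inhibition.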

[7] = at 5.0 µM (retest, dose inferred, filed as 0.5)
[8] = at 50.0 µM (retest, dose inferred, filed as 5.0)

Compound `O=C1C(=O)C(Cc2ccccc2)(c2ccccc2)C(=O)N1c1ccccc1` (configuration not stated) has a growth inhibition [1, 7] of 0%, a growth inhibition [1, 8] of 42% and a growth inhibition ([1]; at 50.0 µM) of 68.2%. The growth inhibition [2, 7] was -3%, the growth inhibition [2, 8] was 59% and the growth inhibition ([2]; at 50.0 µM) was 6.25%. For the same compound, the growth inhibition [3, 7] was -2%, the growth inhibition [3, 8] was 70% (active) and the growth inhibition ([3]; at 50.0 µM) was 54.6%. It also gave a growth inhibition [4, 7] of 3%, a growth inhibition [4, 8] of 22% and a growth inhibition ([4]; at 50.0 µM) of -9.8%. The growth inhibition [5, 7] was -1%, the growth inhibition [5, 8] was 52% and the growth inhibition ([5]; at 50.0 µM) was 10.3%. For the same compound, the growth inhibition [6, 7] was 1%, the growth inhibition [6, 8] was 62% and the growth inhibition ([6]; at 50.0 µM) was 40.4%.

`O=C(c1ccc(Cl)cc1)c1ccc([N+](=O)[O-])cc1` gave a growth inhibition [1, 7] of 13%, a growth inhibition [1, 8] of -4% and a growth inhibition ([1]; at 50.0 µM) of 5.35%. For the same compound, the growth inhibition [2, 7] was -4%, the growth inhibition [2, 8] was 1% and the growth inhibition ([2]; at 50.0 µM) was -16.4%. For the same compound, the growth inhibition [3, 7] was 4%, the growth inhibition [3, 8] was -14% and the growth inhibition ([3]; at 50.0 µM) was 4.6%. The growth inhibition [4, 7] was -3%, the growth inhibition [4, 8] was 1% and the growth inhibition ([4]; at 50.0 µM) was -2.2%. The growth inhibition [5, 7] was 3%, the growth inhibition [5, 8] was 31% and the growth inhibition ([5]; at 50.0 µM) was 74.5% (active). It also gave a growth inhibition [6, 7] of -3%, a growth inhibition [6, 8] of 7% and a growth inhibition ([6]; at 50.0 µM) of 8.05%.

In the case of `S=c1[nH]c2ccc(Br)cc2c(=S)n1-c1ccccc1`, the growth inhibition [1, 7] is reported as -1%, the growth inhibition [1, 8] is reported as 19% and the growth inhibition ([1]; at 50.0 µM) is reported as 90.5% (active). The growth inhibition [2, 7] was 1%, the growth inhibition [2, 8] was 5% and the growth inhibition ([2]; at 50.0 µM) was 91.2% (active). The growth inhibition [3, 7] was 0%, the growth inhibition [3, 8] was 24% and the growth inhibition ([3]; at 50.0 µM) was 89.5% (active). For the same compound, the growth inhibition [4, 7] was -1%, the growth inhibition [4, 8] was 4% and the growth inhibition ([4]; at 50.0 µM) was 88% (active). For the same compound, the growth inhibition [5, 7] was -9%, the growth inhibition [5, 8] was 14% and the growth inhibition ([5]; at 50.0 µM) was 89.4% (active). The growth inhibition [6, 7] was -29%, the growth inhibition [6, 8] was 5% and the growth inhibition ([6]; at 50.0 µM) was 87.7% (active).

In the case of `COc1ccc2sc3c(C)ccc(NCC4CCCN5CCCCC45)c3c(=O)c2c1` (configuration not stated), the growth inhibition [1, 7] is reported as 42%, the growth inhibition [1, 8] is reported as 81% (active) and the growth inhibition ([1]; at 50.0 µM) is reported as 97.2% (active). The growth inhibition [2, 7] was 12%, the growth inhibition [2, 8] was 88% (active) and the growth inhibition ([2]; at 50.0 µM) was 99.6% (active). The growth inhibition [3, 7] was 32%, the growth inhibition [3, 8] was 76% (active) and the growth inhibition ([3]; at 50.0 µM) was 99.3% (active). For the same compound, the growth inhibition [4, 7] was 16%, the growth inhibition [4, 8] was 85% (active) and the growth inhibition ([4]; at 50.0 µM) was 99.2% (active). For the same compound, the growth inhibition [5, 7] was 21%, the growth inhibition [5, 8] was 92% (active) and the growth inhibition ([5]; at 50.0 µM) was 99.5% (active). For the same compound, the growth inhibition [6, 7] was 27%, the growth inhibition [6, 8] was 81% (active) and the growth inhibition ([6]; at 50.0 µM) was 99.4% (active).

Compound `COc1ccc(/C=C2\NC(=O)NC2=O)cc1` has a growth inhibition [1, 7] of 0%, a growth inhibition [1, 8] of 7% and a growth inhibition ([1]; at 50.0 µM) of -1.65%. For the same compound, the growth inhibition [2, 7] was -4%, the growth inhibition [2, 8] was 5% and the growth inhibition ([2]; at 50.0 µM) was -6.8%. The growth inhibition [3, 7] was -1%, the growth inhibition [3, 8] was 3% and the growth inhibition ([3]; at 50.0 µM) was -0.65%. The growth inhibition [4, 7] was -4%, the growth inhibition [4, 8] was -3% and the growth inhibition ([4]; at 50.0 µM) was 24.1%. It also gave a growth inhibition [5, 7] of 27%, a growth inhibition [5, 8] of 22% and a growth inhibition ([5]; at 50.0 µM) of 6.25%. It also gave a growth inhibition [6, 7] of -1%, a growth inhibition [6, 8] of 5% and a growth inhibition ([6]; at 50.0 µM) of 18.6%.

In the case of `O=C(c1ccccc1)c1ccc(OCC2CO2)cc1` (configuration not stated), the growth inhibition [1, 7] is reported as 10%, the growth inhibition [1, 8] is reported as 77% (active) and the growth inhibition ([1]; at 50.0 µM) is reported as 64.3%. It also gave a growth inhibition [2, 7] of -2%, a growth inhibition [2, 8] of 23% and a growth inhibition ([2]; at 50.0 µM) of 25%. The growth inhibition [3, 7] was 10%, the growth inhibition [3, 8] was 64% and the growth inhibition ([3]; at 50.0 µM) was 50.4%. For the same compound, the growth inhibition [4, 7] was -5%, the growth inhibition [4, 8] was 58% and the growth inhibition ([4]; at 50.0 µM) was 20.6%. It also gave a growth inhibition [5, 7] of -1%, a growth inhibition [5, 8] of 29% and a growth inhibition ([5]; at 50.0 µM) of 12.1%. For the same compound, the growth inhibition [6, 7] was 7%, the growth inhibition [6, 8] was 74% (active) and the growth inhibition ([6]; at 50.0 µM) was 71.9% (active).

Compound `O=C1NC(=S)S/C1=C/c1ccc(/C=C2/SC(=S)NC2=O)cc1` has a growth inhibition [1, 7] of -16%, a growth inhibition [1, 8] of -3% and a growth inhibition ([1]; at 50.0 µM) of 21%. It also gave a growth inhibition [2, 7] of -10%, a growth inhibition [2, 8] of -14% and a growth inhibition ([2]; at 50.0 µM) of 22.6%. The growth inhibition [3, 7] was -6%, the growth inhibition [3, 8] was -3% and the growth inhibition ([3]; at 50.0 µM) was 9.45%. For the same compound, the growth inhibition [4, 7] was -19%, the growth inhibition [4, 8] was -22% and the growth inhibition ([4]; at 50.0 µM) was 58.4%. The growth inhibition [5, 7] was -12%, the growth inhibition [5, 8] was -12% and the growth inhibition ([5]; at 50.0 µM) was 7.75%. It also gave a growth inhibition [6, 7] of -15%, a growth inhibition [6, 8] of -19% and a growth inhibition ([6]; at 50.0 µM) of 28.4%.

Compound `OCC(O)C(O)C(O)C(O)c1cnn(-c2ccccc2)n1` (configuration not stated) has a growth inhibition [1, 7] of 3%, a growth inhibition [1, 8] of -4% and a growth inhibition ([1]; at 50.0 µM) of 10.8%. It also gave a growth inhibition [2, 7] of -8%, a growth inhibition [2, 8] of -24% and a growth inhibition ([2]; at 50.0 µM) of 3.45%. The growth inhibition [3, 7] was 3%, the growth inhibition [3, 8] was -5% and the growth inhibition ([3]; at 50.0 µM) was 15.2%. The growth inhibition [4, 7] was -4%, the growth inhibition [4, 8] was -2% and the growth inhibition ([4]; at 50.0 µM) was 14.2%. It also gave a growth inhibition [5, 7] of -3%, a growth inhibition [5, 8] of 2% and a growth inhibition ([5]; at 50.0 µM) of -1.3%. It also gave a growth inhibition [6, 7] of -7%, a growth inhibition [6, 8] of -2% and a growth inhibition ([6]; at 50.0 µM) of 18.9%.

For `COc1ccc(C(c2ccc(C(C)C)cc(OC)c2=O)c2ccc(C(C)C)cc(OC)c2=O)cc1`, the growth inhibition [1, 7] was 7%, the growth inhibition [1, 8] was 54% and the growth inhibition ([1]; at 50.0 µM) was 22.4%. The growth inhibition [2, 7] was -1%, the growth inhibition [2, 8] was 39% and the growth inhibition ([2]; at 50.0 µM) was 42.2%. For the same compound, the growth inhibition [3, 7] was 6%, the growth inhibition [3, 8] was 61% and the growth inhibition ([3]; at 50.0 µM) was 13.2%. For the same compound, the growth inhibition [4, 7] was -2%, the growth inhibition [4, 8] was 37% and the growth inhibition ([4]; at 50.0 µM) was 10.2%. It also gave a growth inhibition [5, 7] of 0%, a growth inhibition [5, 8] of 16% and a growth inhibition ([5]; at 50.0 µM) of 9%. The growth inhibition [6, 7] was -4%, the growth inhibition [6, 8] was 41% and the growth inhibition ([6]; at 50.0 µM) was 29.2%.
